# Measurements as given in PubChem BioAssay (EPA / NIEHS).
# Where “and” joins values, the source holds several entries; their conditions need not be identical. Identical values can stand only once. Calls of active or inactive are those of the source. The calls were made as follows: active = hit-call score of the fitted dose curve at least 0.9, where 1 is the maximum; inactive = score below 0.9.
# Assay: ATG_NRF2_ARE_CIS: Attagene CIS-FACTORIAL HepG2 Assay for human Nuclear Factor Erythroid 2 Related Factor 2 (NFR2) response to Antioxidant Response Elements (ARE) (AID 2282992)
# Conditions: HepG2 Attagene ARE/NRF2 reporter, transcription factor activity; actives raise or lower the signal
# Method: ATG_CIS is a cell-based, multiplexed-readout assay that uses HepG2, a human liver cell line, with measurements taken at 24 hours after chemical dosing in a 24-well plate.ATG_NRF2_ARE_CIS is one of 52 assay component(s) measured or calculated from the ATG_CIS assay. It is designed to make measurements of mRNA induction, a form of inducible reporter, as detected with fluorescence intensity signals by Reverse transcription polymerase chain reaction (RT-PCR) and Capillary electrophoresis technology.Data from the assay component ATG_NRF2_ARE_CIS was analyzed into 1 assay endpoint. This assay endpoint, ATG_NRF2_ARE_CIS, was analyzed with bidirectional fitting relative to DMSO as the negative control and baseline of activity. Using a type of inducible reporter, measures of mRNA for gain or loss-of-signal activity can be used to understand the reporter gene at the transcription factor-level as they relate to the gene NFE2L2. Furthermore, this assay endpoint can be referred to as a primary readout, because this assay has produced multiple assay endpoints where this one serves a reporter gene function. To generalize the intended target to other relatable targets, this assay endpoint is annotated to the dna binding intended target family, where the subfamily is basic leucine zipper.
# Human liver HepG2 cells are transiently transfected with multiple reporter transcription units (MRTUs) in 6-well plates using FuGene 6 reagent (Roche; 3 ml FuGene/1 mg DNA). The MRTU constructs are regulated by a cis-regulating element (promoter). […] A major difference between the CIS and TRANS system is that in CIS activities of endogenous TFs are measured, whereas the TRANS assay evaluates changes in activities of exogenous, chimeric NR-Gal4 proteins. […] At the end of 24 hour incubation, total RNA was isolated using TriZol reagent (Invitrogen). The isolated RNA is then reverse-transcribed using oligo(dT) primer and Mo-MLV reverse transcriptase (Invitrogen) with DNAse I (Ambion) treatment for 30 min. The one-tenth of the produced cDNA was amplified by PCR using Taq DNA polymerase (Invitrogen) and two reporter sequence-specific primers. The PCR products were fluorescently labeled by primer extension with 6-arboxyfluorescein (6-FAM) 5'-labeled reporter sequence-specific primer (2 min at 95 C, 20 s at 68 C and 10 min at 72 C) and these products were digested with 5U of HpaI (New England Biolabs) for 2h at 37 C. The fragments were purified using Qiaquick PCR columns (Qiagen), analyzed on an ABI 3130xL genetic analyzer (Applied Biosystems) with peak positions identified by using a set of X-rhodamine (ROX)-labeled MapMarker1000 molecular weight standards (BioVentures). The raw capillary electrophoresis data was processed using Attagraph software (Attagene).
Structure (SMILES),outcome,AC50
CC[N+](CC)(CC)CC,inactive,
CCOP(=S)(OCC)SCSc1cc(Cl)ccc1Cl,inactive,
Nc1cccnc1,inactive,
O=C(Nc1ccc(Br)cc1)c1cc(Br)cc(Br)c1O,,2.91 µM (active)
Cc1cc(C)cc(C)c1,inactive,
BrCCCCBr,inactive,
Nc1c(Oc2ccccc2)cc(O)c2c1C(=O)c1ccccc1C2=O,,2.25 µM (active)
Nc1ccc(N)cc1,,11.5 µM (active) and 12.4 µM (active)
O=C(O)C1(c2ccc3c(c2)OC[C@H](Cc2ccc(-c4ccccc4)cc2)[C@H]3O)CCCC1,,8.26 µM (active)
C[C@H]1C(=O)O[C@@H]2CCN3CC=C(COC(=O)[C@](C)(O)[C@]1(C)O)[C@H]23,inactive,
OC(Cc1ccccc1Cl)(Cn1[nH]cnc1=S)C1(Cl)CC1 (stereo not given),,12.1 µM (active)
CCCCCCCCCCCCOS(=O)(=O)O,inactive,
O=[N+]([O-])c1ccccc1O,inactive,
C#CCOC(=O)/C=C(C)/C=C/CC(C)CCCC(C)C (stereo not given),,57.3 µM (active)
Nc1ccc(Br)cc1,inactive,
O=C(Cc1ccccc1)OCCc1ccccc1,inactive,
O=C(O)CC(O)(CC(=O)O)C(=O)O,inactive,
OC(Cc1ccccc1Cl)(Cn1cncn1)C1(Cl)CC1 (stereo not given),inactive,
N#Cc1cccnc1,inactive,
COP(=S)(OC)Oc1cc(Cl)c(I)cc1Cl,,8.28 µM (active)

Structure (SMILES),outcome,AC50
Cc1ccc(CCl)cc1,inactive,
COC(=O)c1cc(Oc2ccc(Cl)cc2Cl)ccc1[N+](=O)[O-],,56.8 µM (active)
O=S1OC[C@@H]2[C@H](CO1)[C@]1(Cl)C(Cl)=C(Cl)[C@@]2(Cl)C1(Cl)Cl (stereo not given in full),inactive,
Cc1cccc(C)c1NC(=O)CN1CCCC1=O,inactive,
CCOc1cc(C=O)ccc1O,inactive,
CCOC(=O)c1ccccc1S(=O)(=O)NC(=O)Nc1nc(Cl)cc(OC)n1,inactive,
C=CC(=O)[O][Sn]([CH2]CCC)([CH2]CCC)[CH2]CCC,,0.111 µM (active)
O=C(NC(=O)c1c(F)cccc1F)Nc1cc(Cl)c(F)c(Cl)c1F,inactive,
CC(F)(F)CC(F)(F)F,inactive,
O=[N+]([O-])c1ccc(Cl)c([N+](=O)[O-])c1,inactive,
CC(c1ccc(O)cc1)c1ccc(O)cc1,,67.4 µM (active)
CCCCN(CCCC)C(=S)S,,23.5 µM (active)
CC(C)=CC1C(C(=O)OCc2cccc(Oc3ccccc3)c2)C1(C)C (stereo not given),inactive,
CN(N=O)C(N)=O,inactive,
NC(=O)CCl,,78.2 µM (active)
O=S(=O)(c1ccc(Cl)cc1)c1cc(Cl)c(Cl)cc1Cl,,10.4 µM (active)
N#Cc1ccncc1,inactive,
C[CH2][Hg][S]c1ccccc1C(=O)O,,0.3 µM (active)
BrCc1ccc(Br)cc1,inactive,
CC(C)(c1ccc(O)c(-c2ccccc2)c1)c1ccc(O)c(-c2ccccc2)c1,,4.64 µM (active)
